The values below come from PubChem BioAssay AID504339 (National Center for Advancing Translational Sciences (NCATS), 2011).

Structures are written as SMILES. Hit rate of the full screen: of about 390,000 compounds, about 17,000 (4.4%) were called active. A call without a number means that no potency is given here. About 8% were inconclusive and are not listed. Calls come from the whole dose curve; as a rule, active = well fitted inhibition curve with a large enough effect; inconclusive = small, poorly fitted or top-dose-only effect; inactive = no such curve, though single readings can be large or run the other way. The sample as a whole holds a higher share of actives than the screen did.
Potency is the fitted concentration of half-maximal effect.

Lysine-specific demethylase 4A (Homo sapiens), sequence (O75164 whole entry, looked up, the tested form may be a part): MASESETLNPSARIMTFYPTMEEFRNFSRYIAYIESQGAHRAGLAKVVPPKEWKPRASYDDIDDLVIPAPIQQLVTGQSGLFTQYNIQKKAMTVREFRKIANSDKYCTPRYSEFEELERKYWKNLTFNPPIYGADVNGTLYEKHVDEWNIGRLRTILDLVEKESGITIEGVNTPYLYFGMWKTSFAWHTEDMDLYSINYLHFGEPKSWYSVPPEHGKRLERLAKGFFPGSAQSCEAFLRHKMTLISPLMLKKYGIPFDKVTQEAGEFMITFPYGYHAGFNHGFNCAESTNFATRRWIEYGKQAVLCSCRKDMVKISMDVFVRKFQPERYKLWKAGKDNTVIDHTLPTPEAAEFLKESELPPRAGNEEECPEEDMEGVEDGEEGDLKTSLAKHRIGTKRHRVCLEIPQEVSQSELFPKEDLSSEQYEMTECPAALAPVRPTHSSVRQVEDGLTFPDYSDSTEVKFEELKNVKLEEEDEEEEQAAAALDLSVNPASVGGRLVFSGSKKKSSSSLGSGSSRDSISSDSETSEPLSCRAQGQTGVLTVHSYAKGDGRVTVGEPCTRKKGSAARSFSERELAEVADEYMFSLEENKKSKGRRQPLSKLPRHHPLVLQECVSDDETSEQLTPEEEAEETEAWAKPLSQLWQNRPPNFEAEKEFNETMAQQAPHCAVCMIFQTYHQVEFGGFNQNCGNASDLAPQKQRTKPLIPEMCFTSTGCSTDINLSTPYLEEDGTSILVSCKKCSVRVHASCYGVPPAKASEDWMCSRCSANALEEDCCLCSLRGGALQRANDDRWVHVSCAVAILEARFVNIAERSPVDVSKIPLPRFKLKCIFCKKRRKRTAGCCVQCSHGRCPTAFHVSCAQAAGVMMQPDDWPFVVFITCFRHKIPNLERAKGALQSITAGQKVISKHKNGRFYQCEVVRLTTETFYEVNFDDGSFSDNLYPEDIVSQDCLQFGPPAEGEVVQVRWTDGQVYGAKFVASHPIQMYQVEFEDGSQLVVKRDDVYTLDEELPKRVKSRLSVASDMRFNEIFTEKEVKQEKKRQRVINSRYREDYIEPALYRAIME

The assay concerns the target Lysine-specific demethylase 4A (Homo sapiens) (UniProt O75164). In words: qHTS Assay for Inhibitors of JMJD2A-Tudor Domain. Note: nearly all actives have a fitted effect of over 50% in size. To be noted: AlphaScreen JMJD2A-Tudor / H3K4me3 peptide binding; series mostly up to 114 µM. (In qHTS, concentration-response curves come from the screen itself.)
For the compound `COc1cccc(-n2c(=S)sc3c(=O)n(-c4ccccc4C)c(SCC(=O)O)nc32)c1`, the Potency entry is “inactive”.

Take `Cn1nnc2c(N3CCN(c4ccccc4)CC3)ncnc21`: the Potency entry was “inactive”.

Take `CSCCC(NC(=O)c1cc([N+](=O)[O-])cc([N+](=O)[O-])c1)c1nc2ccccc2[nH]1` (centres undefined): the Potency entry was “inactive”.

In the case of `Cc1nnc(SCc2cc(=O)c3cc(F)ccc3[nH]2)n1C`, the Potency entry is “inactive”.

Take `COCCCNC(=O)c1c(NC(=O)c2cc(=O)c3cc(C)c(C)cc3o2)sc2c1CCCC2`: the Potency result is “inactive”.

`COc1ccc(CC(=O)N[C@@H](CCSC)c2nc3ccccc3[nH]2)cc1`: the Potency entry is “inactive”.

For `O=C(CNCc1ccco1)Nc1cc(S(=O)(=O)N2CCOCC2)ccc1N1CCCC1`, the Potency is 79.4 µM (active).

For the compound `CCCn1c(=N)c(C(=O)NCc2ccccc2)cc2c(=O)n3cccc(C)c3nc21`, the Potency entry is “inactive”.

For `Fc1ccc(-n2ncc3c(Nc4ccc(Oc5ccccc5)cc4)ncnc32)cc1`, the Potency entry is “inactive”.

Take `O=C(NCCc1ccc(Cl)cc1)c1ccc2nc(CCc3ccccc3)oc2c1`: the Potency result is “inactive”.

`CCn1c(/C=C/c2ccc([N+](=O)[O-])o2)nc2ccccc2c1=O`: the Potency entry is “inactive”.

Take `O=C(NCCS(=O)(=O)N1CCN(c2ccc(F)cc2)CC1)c1ccccc1Br`: the Potency result is “inactive”.

With `O=C(CSc1ncn[nH]1)Nc1nsc(-c2ccccc2)n1`, the Potency result is “inactive”.

Take `O=C(OCCN1CCOCC1)C1(c2ccccc2)CCCCC1`: the Potency result was “inactive”.

In the case of `O=C(CN1C(=O)COc2ccc(S(=O)(=O)N3CCCCCC3)cc21)N1CCN(c2cccc(C(F)(F)F)c2)CC1`, the Potency result is “inactive”.

Turning to `COc1cc(NC(=O)c2nc3ccccc3nc2C)cc(OC)c1OC`, the Potency entry was “inactive”.

As to `CCc1nc(NCCO)c(C#N)c2c1CCCC2`, the Potency entry is “inactive”.

Take `COc1ccc(OCC(=O)Nc2cccc(C(=O)OCc3cc(=O)n4nc(C)sc4n3)c2)cc1`: the Potency result is “inactive”.

With `Cc1ccc(CNC(=O)C2(C(F)(F)F)C/C(=C\Cc3ccccc3)CCCO2)o1` (centres undefined), the Potency entry was “inactive”.

As for `CSc1ccc(/C=N/N2CCN(Cc3ccccc3Cl)CC2)cc1`, the Potency was 25.1 µM (active).

Regarding `O=C(CCCCCn1c(=O)[nH]c2ccccc2c1=O)NCCc1c[nH]c2ccccc12`, the Potency entry is “inactive”.

For the compound `O=[N+]([O-])c1ccc(COc2ccccc2CN2CCOCC2)cc1`, the Potency entry was “inactive”.

Turning to `S=c1[nH]nc(-c2ccccc2)n1/N=C/c1c[nH]c2ccccc12`, the Potency is 89.1 µM (active).

On to `CCOC(=O)c1ccc(NC(=O)C2CC(=O)NC(=Nc3ccc(C)c(C)c3)S2)cc1` (centres undefined), for which the Potency entry is “inactive”.

`Cc1cc(C)cc(OC(C)C(=O)Nc2nc3c(s2)CCCC3)c1` (centres undefined): the Potency result was “inactive”.

For the compound `Cc1ccc(NC(=O)c2oc3ccc(S(=O)(=O)N4CCCCC4)cc3c2C)cc1Cl`, the Potency entry was “inactive”.

For the compound `CC1CCCCN1S(=O)(=O)c1ccc(F)c(C(=O)Nc2ccccc2C(F)(F)F)c1` (centres undefined), the Potency entry was “inactive”.

As to `CN(C)c1ccc(/C=C/C(=O)c2ccc(C(C)(C)C)cc2)cc1[N+](=O)[O-]`, the Potency is 11.2 µM (active).

For the compound `COc1ccc(S(=O)(=O)c2cn(C)c3cc(N4CCCCC4)c(F)cc3c2=O)cc1`, the Potency entry is “inactive”.

Consider `c1ccc(CSc2nnc(-c3ccco3)c(-c3ccco3)n2)cc1`, for which the Potency was 17.8 µM (active).

Consider `CC1CCN(C(=O)Cn2c(=O)n(-c3ccc(Cl)cc3)c(=O)c3c4c(sc32)CCC4)CC1`, for which the Potency entry is “inactive”.

`CCOCCn1ccc2c(OCC(=O)NCc3ccc(C)cc3)cccc2c1=O`: the Potency entry was “inactive”.

`CC(C(=O)NC1CCS(=O)(=O)C1)N1C(=O)/C(=C/c2ccc(Cl)cc2)SC1=S` (centres undefined): the Potency was 56.2 µM (active).

With `COc1ccccc1OCC(=O)OCc1cc(-c2ccco2)on1`, the Potency entry was “inactive”.

Take `COc1cc(C)ccc1OCCSc1nc2ccc(NC(=O)c3ccc(C)cc3)cc2s1`: the Potency result was “inactive”.

`CCc1nn(CCCC(=O)NCc2ccccc2OC)c(=O)c2cc3occc3n12`: the Potency entry was “inactive”.

With `Cc1ccc(NC(=S)Nc2ncccc2C)c(C)c1`, the Potency was 56.2 µM (active).

`CCOc1ccc(N(CC)S(=O)(=O)N2CCCC(C(=O)NCc3ccc(SC)cc3)C2)cc1` (centres undefined): the Potency result was “inactive”.

Consider `CCCc1cc(-c2n[nH]c(=S)n2Cc2ccccc2)cs1`, for which the Potency entry is “inactive”.

With `Cn1c(=O)c2c(SCC(=O)NCC3CCCO3)nc(-c3ccccc3F)nc2n(C)c1=O` (centres undefined), the Potency entry was “inactive”.

`Cc1cc(Cl)ccc1OCC(=O)N(Cc1ccc(N(C)C)cc1)C1CCS(=O)(=O)C1` (centres undefined): the Potency was 50.1 µM (active).

Take `CC(C)(C)C1C/C(=C/c2ccco2)C(=O)/C(=C/c2ccco2)C1` (centres undefined): the Potency is 31.6 µM (active).

On to `COc1ccc(-c2nnc(SCC(=O)c3ccco3)n2-c2ccccc2)cc1`, for which the Potency is 56.2 µM (active).

In the case of `Cc1ccc(CSc2nnc(-c3cnccn3)n2C)cc1`, the Potency result is “inactive”.

For the compound `CCOC(=O)C1CCN(C(=O)CSc2c3c(nc4ccc(Cl)cc24)CCCC3)CC1`, the Potency entry was “inactive”.

Regarding `CCOc1cccc(/C(O)=C2/C(=O)C(=O)N(CCOC)C2c2ccncc2)c1` (centres undefined), the Potency entry is “inactive”.

Consider `CCCNC(=O)c1ccc2c(c1)ncn2-c1ccc(C)cc1C`, for which the Potency entry is “inactive”.

Turning to `c1cnc(N2CCN(c3ccc4ccccc4n3)CC2)nc1`, the Potency result was “inactive”.

In the case of `COc1ccc(-c2nc3c(c(SCC(=O)Nc4ccc(C(=O)O)cc4)n2)Cc2ccccc2O3)cc1`, the Potency was 35.5 µM (active).

As for `COc1ccc(-n2c(C)csc2=S)cc1`, the Potency result was “inactive”.

On to `CCOc1ccc(NC(=O)c2cc(S(=O)(=O)N3CCCC3)c[nH]2)cc1`, for which the Potency result is “inactive”.

For `Cn1c(=O)c2c(n3c4ccccc4nc13)NC(=O)CC2c1cccc(Cl)c1` (centres undefined), the Potency result was “inactive”.

Turning to `CC(C)(C)c1ccc(C(=O)NCC(c2ccco2)S(=O)(=O)c2ccc(F)cc2)cc1` (centres undefined), the Potency result was “inactive”.

As to `C/C=C/c1ccc(OCCCCN2CCC(C)CC2)c(OC)c1`, the Potency was 3.16 µM (active).

Take `CCCCNC(=O)CSc1nccn1Cc1ccccc1`: the Potency result is “inactive”.

For `Cc1ccc(NC(=O)Nc2sc3nc4n(c(=O)c3c2C)CCC(C)CC4)c(Cl)c1` (centres undefined), the Potency result was “inactive”.

Turning to `Cc1ccc(OCCn2c(CNc3ccccc3C)nc3ccccc32)cc1`, the Potency entry is “inactive”.

Turning to `COc1ccc(Cn2ccn(CC(=O)Nc3cc(C)ccc3C)c(=O)c2=O)cc1`, the Potency result is “inactive”.

`COc1cc(OC)c2ccc(=O)oc2c1C(CCN1CCN(c2ccccc2)CC1)c1ccc2c(c1)OCO2` (centres undefined): the Potency was 17.8 µM (active).

In the case of `COC(=O)CCNc1ccc2c(c1)OCCO2`, the Potency entry is “inactive”.

For `Cn1nnc(NC(=S)NC(=O)c2ccccc2)n1`, the Potency is 5.01 µM (active).

For the compound `Cc1ccc(N2C(=O)CC(Sc3ncn[nH]3)C2=O)cc1` (centres undefined), the Potency is 28.2 µM (active).

Consider `COc1ccc(-n2c(=O)[nH]c3cc(C(=O)NCCc4ccc(OC)c(OC)c4)ccc3c2=O)c(OC)c1`, for which the Potency entry was “inactive”.

Take `COc1cccc(OC)c1C(=O)Nc1nnc(C(C)C)s1`: the Potency entry was “inactive”.

Take `COc1ccc(CN2CCc3nc(Nc4ccccc4)ncc3C2)c(OC)c1OC`: the Potency entry is “inactive”.

On to `CNC(=O)[C@]1(C(F)(F)F)C[C@H](CCc2ccccc2)CCCO1`, for which the Potency entry was “inactive”.

As for `CCOC(=O)N1CCC(NC(=O)c2cnn(-c3cccc(C)c3)c2C2CCN(C(=O)OC(C)(C)C)CC2)CC1`, the Potency result was “inactive”.

Consider `CSc1ccc(C2c3c(oc4ccccc4c3=O)C(=O)N2CCCN2CCOCC2)cc1` (centres undefined), for which the Potency entry was “inactive”.

Regarding `Cc1ccccc1CSc1nnc(-c2cccnc2)n1N`, the Potency entry is “inactive”.
